{"source": "PubChem BioAssay AID2315", "about": "(National Center for Advancing Translational Sciences (NCATS), 2010)", "note": "In all, about 290,000 compounds went through this assay and about 27,000 (9.3%) were called active. Rule as the data show it: active = inhibition mostly above about 28% (no sharp cut-off); inactive = mostly below about 43%. Only a selection was taken, and actives are over-represented in it overall. Where a SMILES comes first, the peptide text is derived from it."}
{"test": "A qHTS for Small Molecule Inhibitors of Shiga Toxin; also: 0% is about no effect", "settings": "Vero cells, Shiga toxin protein synthesis inhibition reporter; at 38.7 µM, hits give high values"}
{"smiles": "Cc1ccc(CN(CC(=O)NC2CCCCC2)C(=O)c2csnn2)cc1", "inhibition": "-2.02% (inactive)"}
{"smiles": "Cc1cccc2c1cnn2C(=O)CCC(=O)NC1CCCCC1", "inhibition": "-4.08% (inactive)"}
{"smiles": "Cc1cc(=O)oc2c3c(cc(OCC(=O)N[C@H](C(=O)O)c4ccccc4)c12)OC(C)(C)CC3", "inhibition": "9.9% (inactive)"}
{"smiles": "CCCCOC(=O)Nc1nnc(CC(=O)NCc2ccccc2)s1", "inhibition": "-13.9% (inactive)"}
{"smiles": "Cc1cc(C)nc(NS(=O)(=O)c2ccc(N/C=C\\C(=O)c3cccs3)cc2)n1", "inhibition": "97.2% (active)"}
{"smiles": "Cc1ccc(OCC(=O)Nc2ccc(S(=O)(=O)Nc3ccccn3)cc2)cc1", "inhibition": "2.76% (inactive)"}
{"smiles": "COc1ccc2[nH]cc(CCN3C(=O)c4ccc(C(=O)O)cc4C3=O)c2c1", "inhibition": "60.8% (active)"}
{"smiles": "Cc1ccc(C2CC2C(=O)NN)cc1", "note": "(stereo not given)", "inhibition": "-15.4% (inactive)"}
{"smiles": "CCn1c(CC(=O)Nc2ccccc2C)nnc1SCC(=O)NC1=NCCS1", "inhibition": "2.84% (inactive)"}
{"smiles": "Cc1cccc(NC(=S)N2CCC(c3nc4ccccc4s3)CC2)c1", "inhibition": "-9.34% (inactive)"}
{"smiles": "COc1cccc(Nc2ncccc2C(=O)O)c1", "inhibition": "96.7% (active)"}
{"smiles": "CS(=O)(=O)N(CC(=O)Nc1ccc(F)cc1)C1CCCCC1", "inhibition": "18.9% (inactive)"}
{"smiles": "Cc1ccc2nc(NC(=O)C3CCN(S(=O)(=O)c4ccc5c(c4)oc(=O)n5C)CC3)sc2c1", "inhibition": "-20.5% (inactive)"}
{"smiles": "Cc1cc2c(=O)n(CC(=O)NCC(=O)Nc3ccc(C(C)C)cc3)cnc2s1", "inhibition": "-9.56% (inactive)"}
{"smiles": "COc1cccc(N(CC(=O)Nc2cccc(F)c2)S(C)(=O)=O)c1", "inhibition": "12.9% (inactive)"}
{"smiles": "CCC(C)[C@H](NC(=O)N1c2ccccc2NC(=O)[C@@H]1C(C)C)C(=O)N[C@@H](Cc1ccccc1)C(=O)O", "note": "(stereo not given in full)", "inhibition": "-1.75% (inactive)"}
{"smiles": "Cc1ccc(C(=O)NNC2=Nc3cc([N+](=O)[O-])ccc3OC2)cc1", "inhibition": "40.3% (inactive)"}
{"smiles": "O=C(Nc1cccc(-c2nc3ncccc3o2)c1)c1ccco1", "inhibition": "1.9% (inactive)"}
{"smiles": "CCCCOc1ccc(-c2nnc(-c3ccco3)o2)cc1", "inhibition": "85.9% (active)"}
{"smiles": "CC(C)C(c1nnnn1C1CCCCC1)N1CCN(C(=O)c2ccco2)CC1", "note": "(stereo not given)", "inhibition": "-10.3% (inactive)"}
{"smiles": "CC(C)[C@H](NC(=O)N1CCn2c1nc1ccccc12)C(=O)NC1CC1", "inhibition": "25.9% (inactive)"}
{"smiles": "Cc1cc(C)cc(Oc2c(C(F)(F)F)oc3cc(OCC(=O)O)ccc3c2=O)c1", "inhibition": "-4.45% (inactive)"}
{"smiles": "O=C(O)CN1c2cccc3cccc(c23)S1(=O)=O", "inhibition": "-1.09% (inactive)"}
{"smiles": "COc1ccc(N2CCN(C(=O)c3ccc(N4CCCCS4(=O)=O)cc3)CC2)cc1", "inhibition": "3.75% (inactive)"}
{"smiles": "O=C(CC1CCCCC1)NCc1ccc(F)cc1", "inhibition": "61.1% (active)"}
{"smiles": "O=C(CCN1CCN(C/C=C/c2ccccc2)CC1)Nc1ccccc1Cl", "inhibition": "2.18% (inactive)"}
{"smiles": "CSCCC(NC(=O)c1ccc(Cl)cc1Cl)C(=O)NNC(=O)c1csc(N2CCOCC2)n1", "note": "(stereo not given)", "inhibition": "23.2% (inactive)"}
{"smiles": "S=C(NNC(=S)NC1CC2CCC1C2)NC1CC2C=CC1C2", "note": "(stereo not given)", "inhibition": "38% (inactive)"}
{"smiles": "Cc1c(C(=O)NC(=S)NCc2cccnc2)oc2ccccc12", "inhibition": "-22.1% (inactive)"}
{"smiles": "Cc1ccc(SCCSc2ncccn2)cc1", "inhibition": "38.6% (active)"}
{"smiles": "CCS(=O)(=O)N1CCC(N2CCN(c3ccccc3)CC2)CC1", "inhibition": "-4.18% (inactive)"}
{"smiles": "O=C(NNC(=O)C1C2CCC(C2)C1C(=O)O)c1ccc(Cl)cc1", "note": "(stereo not given)", "inhibition": "57.3% (active)"}
{"smiles": "Cc1ccc(S(=O)(=O)NCC(=O)N(CC(=O)NCC2CCCO2)c2cccc(F)c2)cc1", "note": "(stereo not given)", "inhibition": "-9.17% (inactive)"}
{"smiles": "COCCn1c(N)c(NCc2ccccc2)c(=O)[nH]c1=O", "inhibition": "-3.86% (inactive)"}
{"smiles": "O=C(Nc1cccc([N+](=O)[O-])c1)N1CCc2ccccc2C1", "inhibition": "88.6% (active)"}
{"smiles": "O=C(CCc1nnc(CCCCc2ccccc2)o1)NC(c1cccnc1)C(F)(F)F", "note": "(stereo not given)", "inhibition": "-12.1% (inactive)"}
{"smiles": "CC(C)(C)OC(=O)N1CCC(C(=O)NNC(=O)c2ccc(Cl)cc2Cl)CC1", "inhibition": "5.93% (inactive)"}
{"smiles": "COc1ccc2oc(N)c(C=O)c(=O)c2c1", "inhibition": "63.7% (inactive)"}
{"smiles": "COc1ccc(F)cc1S(=O)(=O)Nc1ccc2c(c1)OCO2", "inhibition": "-6.49% (inactive)"}
{"smiles": "CN1CCN(Cc2c(O)ccc3c2oc(=O)c2ccccc23)CC1", "inhibition": "23.3% (inactive)"}
{"smiles": "Oc1ccc(N=Cc2c(O)ccc3ccccc23)cc1", "inhibition": "18.7% (inactive)"}
{"smiles": "CCOc1cc(-c2noc(CCCC(=O)NC3CCCCC3)n2)ccc1OC", "inhibition": "-9.28% (inactive)"}
{"smiles": "CS/C(=C\\C(=O)c1ccco1)Nc1ccccc1Cl", "inhibition": "53.1% (active)"}
{"smiles": "O=C(NC(c1ccccc1)c1ccccc1)N1CCN(CCO)CC1", "inhibition": "8.02% (inactive)"}
{"smiles": "CC(=O)c1cccc(NC(=S)N2CCN(S(C)(=O)=O)CC2)c1", "inhibition": "-3.09% (inactive)"}
{"smiles": "COc1ccc(OCc2cccc(C(=O)N3CCCC3)c2)cc1", "inhibition": "147% (active)"}
{"smiles": "Cc1ccccc1Nc1c([N+](=O)[O-])ccc2nonc12", "inhibition": "-12% (inactive)"}
{"smiles": "c1ccc(-n2ncc(-c3nn[nH]n3)n2)cc1", "inhibition": "-22.5% (inactive)"}
{"smiles": "COC(=O)c1c(C)[nH]c(C)c1-c1ccc([N+](=O)[O-])cc1", "inhibition": "21.5% (inactive)"}
{"smiles": "Cc1ccc(SCc2c(C(=O)N/N=C/C3CC=CCC3)nnn2-c2nonc2N)cc1", "note": "(stereo not given)", "inhibition": "-9.77% (inactive)"}
{"smiles": "CCN(CC)CCNC(=O)CCCCCn1c(=O)[nH]c2cc(C(=O)OC)ccc2c1=O", "inhibition": "11.7% (inactive)"}
{"smiles": "CCOC(=O)c1cccc(NC(=O)CCc2nnc3ccc(N4CCOCC4)nn23)c1", "inhibition": "-1.45% (inactive)"}
{"smiles": "COC(=O)/C(NC(C)=O)=C(\\C)c1ccc(Cl)cc1", "inhibition": "-4.26% (inactive)"}
{"smiles": "O=C(O)c1ccc(/C=C2\\SC(=S)N(NC(=O)c3ccc(Br)cc3)C2=O)cc1", "inhibition": "-9.68% (inactive)"}
{"smiles": "CN(C)c1ccc(/C=C/C(=O)c2ccc(C(C)(C)C)cc2)cc1[N+](=O)[O-]", "inhibition": "27.8% (inactive)"}
{"smiles": "COc1ccc(N(C(=O)c2snc(C(N)=O)c2N)C(C(=O)NC2CCCC2)c2ccc(C)o2)c(OC)c1", "note": "(stereo not given)", "inhibition": "-6.03% (inactive)"}
{"smiles": "CN(C(=O)c1cccc(OC2CCN(S(=O)(=O)N(C)C)CC2)c1)C1CCOC1", "note": "(stereo not given)", "inhibition": "21.6% (inactive)"}
{"smiles": "Nc1scc(-c2ccncc2)c1Cl", "inhibition": "64.7% (active)"}
{"smiles": "O=C(O)CCc1cccnc1", "inhibition": "-4.95% (inactive)"}
{"smiles": "COc1ccc([N+](=O)[O-])cc1N(CC(=O)Nc1ccccc1C(=O)N1CCOCC1)S(C)(=O)=O", "inhibition": "-1.77% (inactive)"}
{"smiles": "O=C(CN(C(=O)c1nsc(Cl)c1Cl)c1cccc(F)c1)NC1CCCC1", "inhibition": "-1.89% (inactive)"}
{"smiles": "COc1cc(/C=C2/C(=O)ON=C2C)ccc1OCc1ccccc1F", "inhibition": "145% (active)"}
{"smiles": "Cn1c(=O)c2sccc2n(Cc2ccc(Br)cc2)c1=O", "inhibition": "22.9% (inactive)"}
{"smiles": "Cc1ccc(N2NC(=O)/C(=C/C=C/c3ccco3)C2=O)cc1C", "inhibition": "20.9% (inactive)"}
{"smiles": "CCOc1ccccc1NC(=O)CCc1nnc2ccc(NCc3ccco3)nn12", "inhibition": "-9.81% (inactive)"}
{"smiles": "O=Cc1ccc(OCc2cn3ccccc3n2)cc1", "inhibition": "57.2% (active)"}
{"smiles": "COc1ccc(S(=O)(=O)NC(C)C(=O)N2CCCCCC2)cc1", "note": "(stereo not given)", "inhibition": "-16.1% (inactive)"}
{"smiles": "CNc1ccc(NC(C)=O)cc1[N+](=O)[O-]", "inhibition": "-5.19% (inactive)"}
{"smiles": "CC(=O)Nc1ccccc1NC(=O)c1cc(C)cc(C)c1", "inhibition": "-6.09% (inactive)"}
{"smiles": "Cc1cccc(CSc2nnc(Cn3c(=O)sc4ccccc43)n2C)c1", "inhibition": "-3.45% (inactive)"}
{"smiles": "COc1ccccc1-c1cc(C(=O)N2CCCCC2)no1", "inhibition": "102% (active)"}
{"smiles": "CCOc1ccc(N(CC(=O)NCC2CCCO2)S(=O)(=O)c2ccc(C)cc2)cc1", "note": "(stereo not given)", "inhibition": "-4.82% (inactive)"}
{"smiles": "CN(C(=O)COC(=O)CNC(=O)C12CC3CC(CC(C3)C1)C2)c1ccccc1", "inhibition": "11.2% (inactive)"}
{"smiles": "Cc1cc2c(s1)c1cnn(Cc3c(F)cccc3Cl)c(=O)c1n2C", "inhibition": "12.5% (inactive)"}
{"smiles": "CCc1ccc(-c2nc(SCC(=O)NC3CCCC3)n[nH]2)cc1", "inhibition": "22.7% (active)"}
{"smiles": "O=C(COC(=O)C1CCCCC1)Nc1ccc([N+](=O)[O-])cc1", "inhibition": "30.9% (inactive)"}
{"smiles": "COc1ccccc1NC(=O)c1cc(N2C(=O)C3C4CCC(C4)C3C2=O)ccc1Cl", "note": "(stereo not given)", "inhibition": "-3.33% (inactive)"}
{"smiles": "COc1cccc(C(=O)Nc2cc3c(cc2Br)OCCCO3)c1", "inhibition": "95.9% (active)"}
{"smiles": "O=C(N/N=C\\c1cc2c(cc1Cl)OCO2)c1ccc(Br)s1", "inhibition": "-3.59% (inactive)"}
{"smiles": "CC[C@H](C)[C@H](NC(=O)[C@H](Cc1cnc[nH]1)NC(=O)[C@@H](N)CCC(=O)O)C(=O)N1CCC[C@H]1C(=O)N[C@@H](C)C(=O)O", "note": "(H-EHIPA-OH)", "inhibition": "-0.529% (inactive)"}
{"smiles": "O=C(O)CCn1c(Cc2ccccc2)nc2ccccc21", "inhibition": "22.4% (inactive)"}
{"smiles": "COc1cc2c(cc1OC)CN(CC(=O)Nc1ccc(F)cc1)CC2", "inhibition": "-6.84% (inactive)"}
{"smiles": "Cn1cnnc1SCC(=O)NNC(=O)COc1ccc(Br)cc1", "inhibition": "1.38% (inactive)"}
{"smiles": "COc1ccc(NC(=O)NN2CCN(C)CC2)c(OC)c1", "inhibition": "-17.8% (inactive)"}
{"smiles": "O=C(O)c1ccc(COCC(F)(F)F)cc1", "inhibition": "8.49% (inactive)"}
{"smiles": "O=C(Oc1ccccc1C(=S)N1CCCCC1)c1cc([N+](=O)[O-])cc([N+](=O)[O-])c1", "inhibition": "13% (inactive)"}
{"smiles": "CCn1cc(C(=O)N[C@@H](C)C(=O)NCCO)c(=O)c2cc3c(cc21)OCO3", "inhibition": "-6.09% (inactive)"}
{"smiles": "COc1ccc(C(=O)OCC(=O)NCCCc2ccccc2)cc1OC", "inhibition": "-3.51% (inactive)"}
{"smiles": "CC(C)C[C@H]1CN=C(Nc2ccccc2)N1CC1CCCCC1", "inhibition": "0.785% (inactive)"}
{"smiles": "CC1CCCN(c2ccc(C(=O)NCCc3ccccc3)cn2)C1", "note": "(stereo not given)", "inhibition": "78.5% (active)"}
{"smiles": "CCOc1ccc(C(=O)CCN2CCOCC2)cc1", "inhibition": "-2.09% (inactive)"}
{"smiles": "O=S1(=O)CCOC[C@H](CC2CCCCC2)N1Cc1ccc(F)cc1", "inhibition": "19.8% (active)"}
{"smiles": "CC(=O)Nc1ccc(-c2nc3ccccc3o2)cc1", "inhibition": "54.7% (active)"}
{"smiles": "COc1ccc2[nH]c(=O)c(-c3noc(-c4ccc(F)cc4)n3)cc2c1", "inhibition": "69.3% (active)"}
{"smiles": "COc1ccc(S(=O)(=O)NC(C)C(=O)NCc2ccncc2)cc1Cl", "note": "(stereo not given)", "inhibition": "-1.67% (inactive)"}
{"smiles": "COc1nc(NCc2ccc(Cl)cc2)nc(OC)n1", "inhibition": "45.3% (inactive)"}
{"smiles": "CCCCCCOC(=O)NCC(O)c1ccccc1", "note": "(stereo not given)", "inhibition": "85.6% (active)"}
{"smiles": "CN1CCN(c2ccccc2NC(=O)COc2ccc(C3CCCCC3)cc2)CC1", "inhibition": "16.9% (inactive)"}
{"smiles": "O=C(Nc1ccccc1N1CCN(C(=O)c2ccccc2)CC1)c1ccco1", "inhibition": "9.04% (inactive)"}
{"smiles": "Cc1cc(S(=O)(=O)c2cc3ccc(O)c(C)c3oc2=O)ccc1F", "inhibition": "23.1% (inactive)"}
